Among the test systems are NCI-H23 lung; NCI-H226 lung; NCI-H322M lung; HOP-62 NSCLC; NCI-H460 lung; NCI-H522 lung; A549/ATCC NSCLC; 786-0 renal; COLO 205 colon; DU-145 prostate; K-562 leukemia; MALME-3M melanoma; MDA-MB-231 breast; RXF 393 renal; SF-268 CNS; SF-295 CNS; SF-539 CNS; UACC-257 melanoma; M14 melanoma.
Common to all, as to assay: NCI-60 one-dose screen, 48 h (100 = growth as untreated, 0 = no growth, -100 = all killed)
Holding throughout (settings): 10 µM unless noted

About 83,000 compounds went through this panel and 20% of them were active in at least one assay; those are over-represented in the sample as a whole.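 Results are percent growth after 48 hours of single-concentration exposure. 100 means growth as in untreated cells, lower positive values show inhibition; negative values down to -100 show cell death.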 A number with no mark means an inactive call. The source made the active and inactive calls. Rule for the calls: active = growth percent below 10; inactive = the rest.

Regarding `CC1CCN(CCCCCOc2ccc3oc4ccc(Cl)cc4c(=O)c3c2)CC1`, the growth in the assay with NCI-H23 lung was 73.6%; with NCI-H226 lung, 94.7%; in the assay on NCI-H322M lung it was 79.8%; in the assay on HOP-62 NSCLC, 77.1%; in the assay with NCI-H460 lung it was 26.6%; in the assay on NCI-H522 lung, 52.9%. Moreover, the growth is 47.5% in the assay on A549/ATCC NSCLC; 45.8% in the assay on 786-0 renal; 21.7% in the assay with COLO 205 colon; 78.9% in the assay with DU-145 prostate; 9.6% (active) with K-562 leukemia; 81.6% in the assay on MALME-3M melanoma. The growth with MDA-MB-231 breast is 48%; with RXF 393 renal, 71%; in the assay on SF-268 CNS, 77.5%; in the assay on SF-295 CNS, 78.7%; with SF-539 CNS, 74.6%; in the assay on UACC-257 melanoma, 5.99% (active).

For the molecule `O=S(=O)(Cc1ccc(Cl)cc1Cl)c1ccc(Cl)cc1`, the growth in the assay with NCI-H23 lung is 50.2%; in the assay with NCI-H226 lung, 69.3%; with NCI-H322M lung, 50.3%; with HOP-62 NSCLC, 36.5%; with NCI-H460 lung, 18.4%; with NCI-H522 lung, -5.62% (active). Besides, the growth in the assay on A549/ATCC NSCLC was 30.7%; in the assay on 786-0 renal, 30.2%; in the assay on COLO 205 colon, 8.87% (active); in the assay with DU-145 prostate, 41%; with K-562 leukemia, 10.5%; with MALME-3M melanoma, 58%. Also, the growth with MDA-MB-231 breast was 49.8%; in the assay with RXF 393 renal it was -15.6% (active); in the assay on SF-268 CNS, 67.8%; with SF-295 CNS it was 2.18% (active); with SF-539 CNS, 12.7%; in the assay with UACC-257 melanoma, 77.4%.

Take `O=C(N/N=C/c1ccccc1O)c1ccncc1`: the growth in the assay with NCI-H23 lung was 70.9%; with NCI-H226 lung it was 70.1%; with NCI-H322M lung, 51.2%; in the assay on HOP-62 NSCLC, 43%; in the assay with NCI-H460 lung, 25.7%; in the assay with NCI-H522 lung, -20% (active). Besides, the growth in the assay with A549/ATCC NSCLC was 53.6%; in the assay on 786-0 renal, 51.1%; in the assay with COLO 205 colon, 27.4%; with DU-145 prostate, 58.3%; with K-562 leukemia it was 64.9%; with MALME-3M melanoma, 73.6%. In addition, the growth is 62.8% with MDA-MB-231 breast; 80.7% with RXF 393 renal; 48.3% in the assay with SF-268 CNS; 54% with SF-295 CNS; 70.8% in the assay with SF-539 CNS; 60.7% in the assay on UACC-257 melanoma.

Consider `O=C(Nc1cccc(N=Cc2c(O)ccc3ccccc23)c1)c1ccccc1`, for which the growth in the assay with NCI-H23 lung was 95.8%; with NCI-H226 lung, 94.1%; in the assay with NCI-H322M lung, 95%; in the assay on HOP-62 NSCLC, 86.9%; with NCI-H460 lung it was 111%; with NCI-H522 lung, 76.8%. Besides, the growth in the assay on A549/ATCC NSCLC was 94.7%; with 786-0 renal, 93.4%; in the assay with COLO 205 colon, 105%; with DU-145 prostate, 98.2%; in the assay on K-562 leukemia, 97.3%; in the assay on MALME-3M melanoma, 102%. For the same molecule, the growth in the assay with MDA-MB-231 breast was 94.1%; with RXF 393 renal it was 90.4%; in the assay with SF-268 CNS, 89.1%; with SF-295 CNS, 95.2%; in the assay with SF-539 CNS it was 90.5%; in the assay with UACC-257 melanoma, 91.6%.

`Cc1ccc(OC2=C(C#N)C(=N)N3C(=NN2)Sc2c(C)ccc(C)c23)cc1`: the growth was 85.3% in the assay on NCI-H23 lung; 93.4% in the assay with NCI-H226 lung; 102% with NCI-H322M lung; 99.6% in the assay with HOP-62 NSCLC; 100% in the assay with NCI-H460 lung; 90.4% with NCI-H522 lung. The growth is 98.6% with A549/ATCC NSCLC; 110% in the assay on 786-0 renal; 106% in the assay on COLO 205 colon; 122% with DU-145 prostate; 98% with K-562 leukemia; 120% with MALME-3M melanoma. For the same molecule, the growth is 95.4% with MDA-MB-231 breast; 106% with RXF 393 renal; 113% in the assay on SF-268 CNS; 96.7% in the assay with SF-295 CNS; 102% in the assay with SF-539 CNS; 108% in the assay on UACC-257 melanoma. For the same molecule, the growth in the assay on M14 melanoma was 109%.

For the molecule `CCN(CC)Cc1cc(Nc2ccnc3ccc(OC)cc23)ccc1O`, the growth in the assay with NCI-H23 lung is 56%; with NCI-H226 lung, 56.4%; with NCI-H322M lung, 38.5%; in the assay with HOP-62 NSCLC it was 71.2%; in the assay on NCI-H460 lung it was 20.1%; with NCI-H522 lung, -1.72% (active). The growth was 22.5% in the assay with A549/ATCC NSCLC; 18.2% with 786-0 renal; 78.2% in the assay with COLO 205 colon; 40.5% in the assay with DU-145 prostate; 12.7% in the assay with K-562 leukemia; 75% in the assay on MALME-3M melanoma. In addition, the growth with MDA-MB-231 breast is 58.8%; in the assay on RXF 393 renal it was 48.9%; in the assay with SF-268 CNS it was 53%; in the assay with SF-295 CNS it was 79%; in the assay on SF-539 CNS, 64.7%; with UACC-257 melanoma, -17.7% (active).

`Clc1cc(Cl)cc(-c2cnc3nonc3n2)c1`: the growth in the assay on NCI-H23 lung was 77.3%; in the assay on NCI-H226 lung, 104%; in the assay with NCI-H322M lung, 95.1%; with HOP-62 NSCLC, 87.4%; in the assay with NCI-H460 lung, 106%; in the assay with NCI-H522 lung it was -69.3% (active). Also, the growth was 103% with A549/ATCC NSCLC; 93.2% in the assay on 786-0 renal; 72.5% with COLO 205 colon; 97.9% in the assay with DU-145 prostate; 79% in the assay on K-562 leukemia; 76.9% in the assay with MALME-3M melanoma. For the same molecule, the growth in the assay with MDA-MB-231 breast is 89.7%; with RXF 393 renal, 108%; in the assay with SF-268 CNS it was 93.5%; with SF-295 CNS it was 99.8%; in the assay on SF-539 CNS, 107%; in the assay with UACC-257 melanoma it was 89.9%.

For the molecule `COc1ccc(-c2cc(C(=O)Nc3ccc(Br)cc3)nc3[nH]c(=O)sc23)cc1`, the growth was 23.6% in the assay with NCI-H23 lung; 63.4% in the assay with NCI-H226 lung; 46.8% in the assay on NCI-H322M lung; 72.7% with HOP-62 NSCLC; 28.8% in the assay with NCI-H460 lung; -9.13% (active) with NCI-H522 lung. In addition, the growth is 20.3% with A549/ATCC NSCLC; 57.2% in the assay on 786-0 renal; 42.3% in the assay on COLO 205 colon; 54.9% in the assay on DU-145 prostate; 27% in the assay with K-562 leukemia; 25% in the assay with MALME-3M melanoma. The growth was 84.8% in the assay with MDA-MB-231 breast; 65.1% in the assay on RXF 393 renal; 51.6% in the assay with SF-268 CNS; 53.2% in the assay on SF-295 CNS; 43.6% in the assay with SF-539 CNS; 16.4% in the assay with UACC-257 melanoma.
